Data from PubChem BioAssay (EPA / NIEHS).
Inconclusive results are not listed. The source made the active and inactive calls. Rule for the calls, unless noted: active = hit-call score of the fitted dose curve at least 0.9, where 1 is the maximum; inactive = score below 0.9.

Tests used:
[1] = CCTE_Shafer_MEA_acute_LDH: CCTE's Lactate Dehydrogenase Assay for Cytotoxicity in the Neural Acute Assay, Shafer Lab (AID 2284086; active = hit-call score of the fitted dose curve at least 0.9, where 1 is the maximum;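 note: active means LDH release rises above DMSO vehicle level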)
How it was run: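 Cytotoxicity readout: spectrophotometric LDH activity in supernatant of rat primary cortical neurons, post-plating day 13 or 15, sampled after 40 min compound exposure; signal gain relative to DMSO baseline.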

[2] = CCTE_Shafer_MEA_dev_mutual_information_norm: CCTE's Neural Network Formation Assay for Mutual Information Normalization, Shafer Lab (AID 2284091);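 note: mutual information between electrodes summarised as area under curve across four recording days; potency is for a decrease in mutual information relative to DMSO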
How it was run: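 Neurons from rat cortex were seeded at 1.5 x 10^5 cells/well onto PEI-coated MEAs in a laminin drop, then exposed to compound from day 0 for twelve days. Network recordings on four days gave mutual information, summarised by AUC relative to DMSO.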

[3] = CCTE_Shafer_MEA_dev_correlation_coefficient_mean: CCTE's Neural Network Formation Assay for Mean Correlation Coefficient, Shafer Lab (AID 2284093);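 note: well mean pairwise spike train correlation integrated as AUC over recording days 5 to 12; potency fitted for loss of correlation relative to DMSO vehicle wells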
How it was run: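 Spontaneous activity recorded on days 5, 7, 9 and 12 post-plating; pairwise spike correlations are averaged across active electrodes and collapsed to an area-under-curve. Rat cortical cultures are dosed from plating through 12 days, with compound renewed at media changes.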

[4] = IUF_NPC1b_proliferation_BrdU_72hr: Leibniz Research Institute for Environmental Medicine (IUF) 72-hour Neural Progenitor Cell Bromodeoxyuridine (BrdU) Proliferation Assay (NPC1b) (AID 2284207)
How it was run: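 Luminescent BrdU ELISA measured DNA synthesis during the last 16 h of a 72 h exposure of primary human neural progenitor spheres grown with EGF and FGF. Signal was fitted relative to DMSO controls.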

[5] = IUF_NPC1a_proliferation_area_72hr: Leibniz Research Institute for Environmental Medicine (IUF) 72-hour Neural Progenitor Cell Proliferation Area Assay (NPC1a) (AID 2284208)
How it was run: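 Proliferation read as increase in sphere area by phase-contrast imaging over 72 h continuous compound exposure (no renewal) of hNPC spheres grown with EGF/FGF at 37C, 5% CO2. Growth-factor withdrawal served as positive control; DMSO as baseline.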

[6] = IUF_NPC1_viability_72hr: Viability Assessment at 72 hours in the Leibniz Research Institute for Environmental Medicine (IUF) Neural Progenitor Cell Proliferation Assay (NPC1) (AID 2284209)
How it was run: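 Three-day continuous exposure of human neural progenitor spheres under EGF/FGF-driven proliferation; cell viability scored by alamar blue signal versus DMSO.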

[7] = CCTE_Mundy_HCI_Cortical_Synap_Neur_Matur_NeuriteSpotCountPerNeuriteLength: CCTE's Synaptogenesis and Neurite Maturation Assay in rat cortical cells for Neurite Spot Count per Neurite Length, Mundy Lab (AID 2284210)
How it was run: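 Read-out: synaptophysin puncta counted along MAP2-stained neurites, normalised to neurite length, by automated high-content imaging. Rat cortical cells; AraC DIV 5; chemical dosing DIV 7; termination DIV 12. DMSO baseline.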

[8] = CCTE_Mundy_HCI_Cortical_Synap_Neur_Matur_BPCount: CCTE's Synaptogenesis and Neurite Maturation Assay in rat cortical cells for Branch Point Count, Mundy Lab (AID 2284211)
How it was run: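 In this multiplexed morphology assay, cortical cells from rat receive chemicals at DIV 7 and are fixed at DIV 12, then immunostained and imaged; branch points are counted, with DMSO as baseline.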

[9] = CCTE_Mundy_HCI_Cortical_NOG_NeuriteCount: CCTE's Neurite Outgrowth Assay in rat cortical cells for Neurite Count, Mundy Lab (AID 2284212);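 note: cells fixed about two days after chemical exposure began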
How it was run: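 Rat cortical primary cells; compound added 2 h post-plating, 1/10 dilution of working solution. Anti-betaIII-tubulin/AF488 ICC; ArrayScan neurite count vs DMSO.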

[10] = CCTE_Mundy_HCI_Cortical_NOG_NeuriteLength: CCTE's Neurite Outgrowth Assay in rat cortical cells for Neurite Length, Mundy Lab (AID 2284213)
How it was run: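 First, rat primary cortical cells were plated and, 2 h later, given test chemical as a 1/10 dilution. Finally, βIII-tubulin immunostaining enabled automated imaging of neurite length.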

[11] = CCTE_Mundy_HCI_Cortical_Synap_Neur_Matur_NeuriteLength: CCTE's Synaptogenesis and Neurite Maturation Assay in rat cortical cells for Neurite Length, Mundy Lab (AID 2284214)
How it was run: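 DMSO-normalised neurite length, from high-content imaging of anti-MAP2-stained rat cortical cells fixed at DIV 12. Glia were suppressed with AraC (DIV 5) before chemical exposure from DIV 7.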

[12] = CCTE_Mundy_HCI_Cortical_Synap_Neur_Matur_SynapseCount: CCTE's Synaptogenesis and Neurite Maturation Assay in rat cortical cells for Synapse Count, Mundy Lab (AID 2284218)
How it was run: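 Endpoint: synapses/neuron by HCI (synaptophysin puncta on MAP2-labelled neurites, Hoechst nuclei). Rat primary cortical cells, AraC DIV 5, dosed DIV 7, fixed DIV 12; DMSO negative control.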

[13] = CCTE_Mundy_HCI_Cortical_Synap_Neur_Matur_NeuriteCount: CCTE's Synaptogenesis and Neurite Maturation Assay in rat cortical cells for Neurite Count, Mundy Lab (AID 2284222);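 note: exposure from day 7 to day 12 in vitro with readout at day 12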
How it was run: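 Rat primary cortical cells; AraC added at DIV 5, chemicals dosed with media change at DIV 7 through DIV 12. MAP2/synaptophysin/Hoechst immunostaining, high-content imaging of neurite number; fitted relative to DMSO.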

[14] = CCTE_Mundy_HCI_Cortical_Synap_Neur_Matur_CellBodySpotCount: CCTE's Synaptogenesis and Neurite Maturation Assay in rat cortical cells for Cell Body Spot Count, Mundy Lab (AID 2284223)
How it was run: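 High-content imaging counts synaptophysin puncta on neuronal cell bodies per neuron after MAP2/synaptophysin immunostaining. Rat primary cortical cells, glia arrested with AraC at DIV 5, were exposed DIV 7–12; signal decrease measured against DMSO.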

[15] = CCTE_Mundy_HCI_hNP1_Pro_ResponderAvgInten: CCTE's Proliferation Assay in human neuroprogenitor cells, Mundy Lab (AID 2284224; active = hit-call score of the fitted dose curve at least 0.9, where 1 is the maximum;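 note: human neural progenitor cells hNP1 derived from WA09 embryonic stem cells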)
How it was run: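 Proliferation read as average intensity of BrdU-positive cells, imaged at 26.25 h post-dosing: chemical exposure started after 40–44 h culture, BrdU during final 4 h, paraformaldehyde fixation. Positive-direction fit relative to DMSO.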

[16] = CCTE_Mundy_HCI_Cortical_NOG_NeuronCount: CCTE's Neurite Outgrowth Assay in rat cortical cells for Neuron Count, Mundy Lab (AID 2284236; active = hit-call score of the fitted dose curve at least 0.9, where 1 is the maximum;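 note: neurons counted by imaging betaIII-tubulin and Hoechst stained cortical cells; cells exposed to compound for about 48 hours before fixation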)
How it was run: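 Read-out: neuron number by high-content imaging of betaIII-tubulin (Alexa Fluor-488) and Hoechst-labelled rat primary cortical cells.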

[17] = CCTE_Mundy_HCI_Cortical_NOG_BPCount: CCTE's Neurite Outgrowth Assay in rat cortical cells for Branch Point Count, Mundy Lab (AID 2284237)
How it was run: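 Measured 50.33 h after dosing, this morphology endpoint uses rat primary cortical cultures labelled for betaIII-tubulin. Branch points are quantified by high-content imaging, with DMSO as negative control and baseline.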

[18] = CCTE_Mundy_HCI_hNP1_Casp3_7: CCTE's Caspase-Glo 3/7 Assay in human neuroprogenitor cells for Apoptosis, Mundy Lab (AID 2284240)
How it was run: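 Luminescent caspase-3/7 readout, 26.5 h post-dose, in human neural progenitor cells from WA09 embryonic stem cells. Cells grew 40–44 h at 37 °C, 5% CO2 before chemical addition. Activity analysed as signal increase over DMSO baseline.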

[19] = IUF_NPC2a_radial_glia_migration_120hr: Leibniz Research Institute for Environmental Medicine (IUF) 120-hour Neural Progenitor Cell Migration Assay for Radial Glia Migration (NPC2a) (AID 2284298)
How it was run: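 Migration distance in um, sphere core edge to migration-area edge, derived by nuclei-density algorithm from Hoechst images after 120 h compound exposure. Primary hNPC spheres differentiated on poly-D-lysine/laminin in N2 medium, 37C; medium half-replaced day 3.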

[20] = IUF_NPC2a_radial_glia_migration_72hr: Leibniz Research Institute for Environmental Medicine (IUF) 72-hour Neural Progenitor Cell Migration Assay for Radial Glia Migration (NPC2a) (AID 2284299)
How it was run: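 Spheres of human primary neural progenitors migrate on poly-D-lysine/laminin under compound exposure at 37C, 5% CO2. The 72 h radial glia migration distance comes from brightfield images, measured manually.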

[21] = IUF_NPC3_neuronal_differentiation_120hr: Leibniz Research Institute for Environmental Medicine (IUF) 120-hour Neuronal Differentiation Assay (NPC3) (AID 2284301)
How it was run: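 hNPC spheres, PDL/laminin, DMEM/F12 3:1 + 1% N2, 37C, 5% CO2; 7 concentrations + solvent control, 5 d exposure, half-change day 3. Fix 120 h; TUBB3/Hoechst ICC, CNN neuron calling; % neurons vs nuclei, DMSO-normalized.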

[22] = IUF_NPC4_neurite_length_120hr: Leibniz Research Institute for Environmental Medicine (IUF) 120-hour Neuronal Morphology Assay for Neurite Length (NPC4) (AID 2284302)
How it was run: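 hNPC spheres (0.3 mm, fetal brain GW 16-19) on PDL/laminin, DMEM:F12 3:1 + 1% N2, 37C 5% CO2; 7 concs + solvent control, day 0-5, half medium change d3; fix 120 h, TUBB3 ICC, mean neurite length um vs DMSO.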

[23] = IUF_NPC5_oligodendrocyte_differentiation_120hr: Leibniz Research Institute for Environmental Medicine (IUF) 120-hour Oligodendrocyte Differentiation Assay (NPC5) (AID 2284304; active = hit-call score of the fitted dose curve at least 0.9, where 1 is the maximum;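 note: primary human fetal neural progenitor spheres plated to migrate and differentiate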)
How it was run: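 Oligodendrocyte differentiation scored as O4-positive cells, found by CNN image analysis, as percent of Hoechst-stained nuclei in the migration area. Scoring followed 5 days of exposure of plated hNPC neurospheres differentiating in DMEM/F12 N2 medium at 37C, with compound refreshed at day 3.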

[24] = IUF_NPC2-5_cytotoxicity_120hr: Cytotoxicity Assessment at 120 hours in the Leibniz Research Institute for Environmental Medicine (IUF) Neural Progenitor Cell Migration and Differentiation Assay (NPC2-5) (AID 2284307; active = hit-call score of the fitted dose curve at least 0.9, where 1 is the maximum)
How it was run: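 Membrane-integrity loss measured as LDH activity in medium supernatant via resazurin-to-resorufin fluorescence after 120 h exposure. hNPC spheres from GW 16-19 fetal cortex differentiated on poly-D-lysine/laminin, 37C, medium half-refreshed day 3; seven concentrations, DMSO max 0.1%.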

[25] = IUF_NPC2-5_cell_number_120hr: Cell Number Assessment at 120 hours in the Leibniz Research Institute for Environmental Medicine (IUF) Neural Progenitor Cell Migration and Differentiation Assay (NPC2-5) (AID 2284308);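 note: count of Hoechst-stained nuclei in migration zone around plated human neural progenitor spheres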
How it was run: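 Counting of all Hoechst-stained nuclei in the migration area at 120 h, versus DMSO control. Primary hNPC spheres differentiated on poly-D-lysine/laminin in N2 medium at 37C, dosed from day 0 (7 concentrations, DMSO ≤0.1%), half-refed day 3.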

[26] = IUF_NPC2-5_viability_120hr: Viability Assessment at 120 hours in the Leibniz Research Institute for Environmental Medicine (IUF) Neural Progenitor Cell Migration and Differentiation Assay (NPC2-5) (AID 2284312)
How it was run: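 Human fetal neural progenitor spheres (0.3 mm) plated on poly-D-lysine/laminin in N2 differentiation medium, exposed 120 h with half-medium refresh at day 3. Viability by alamar blue resazurin fluorescence; 7 concentrations, DMSO max 0.1%.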

[27] = IUF_NPC1_cytotoxicity_72hr: Cytotoxicity Assessment at 72 hours in the Leibniz Research Institute for Environmental Medicine (IUF) Neural Progenitor Cell Proliferation Assay (NPC1) (AID 2284332; active = hit-call score of the fitted dose curve at least 0.9, where 1 is the maximum;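 note: rising LDH signal means more cytotoxicity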)
How it was run: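 Readout is fluorescence from LDH-dependent resazurin conversion, sampled from culture medium after compound contact lasting 72 h. Each well holds one 0.25-0.35 mm human progenitor sphere kept at 37C, 5% CO2 with EGF and FGF.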

[28] = CCTE_Mundy_HCI_iCellGluta_NOG_NeuronCount: CCTE's Neurite Outgrowth Assay in iCellGluta cells for Neuron Count, Mundy Lab (AID 2284340; active = hit-call score of the fitted dose curve at least 0.9, where 1 is the maximum;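 note: cells fixed about 48 h after compound addition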)
How it was run: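 Neuron count read by automated high-content imaging of Hoechst 33342 and betaIII-tubulin/Alexa Fluor-488 labelling in human iPSC glutamatergic neurons. Activity fitted relative to DMSO.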

[29] = CCTE_Mundy_HCI_iCellGluta_NOG_NeuriteCount: CCTE's Neurite Outgrowth Assay in iCellGluta cells for Neurite Count, Mundy Lab (AID 2284342; active = hit-call score of the fitted dose curve at least 0.9, where 1 is the maximum;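 note: chemical exposure about 48 hours starting 2 hours after plating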)

CC1(C)[C@@H](C=C(Cl)Cl)[C@@H]1C(=O)O[C@@H](C#N)c1ccc(F)c(Oc2ccccc2)c1
outcome [1]: inactive | AC50 [2]: 2.39 µM (active) | AC50 [3]: 5.16 µM (active) | outcome [4]: inactive | outcome [5]: inactive | outcome [6]: inactive | outcome [7]: inactive | outcome [8]: inactive | outcome [9]: inactive | outcome [10]: inactive | outcome [11]: inactive | outcome [12]: inactive | outcome [13]: inactive | outcome [14]: inactive | outcome [15]: inactive | outcome [16]: inactive | outcome [17]: inactive | outcome [18]: inactive | outcome [19]: inactive | outcome [20]: inactive | outcome [21]: inactive | outcome [22]: inactive | outcome [23]: inactive | outcome [24]: inactive | outcome [25]: inactive | outcome [26]: inactive | outcome [27]: inactive | outcome [28]: inactive | outcome [29]: inactive
